Compounds with a hit are over-represented: about 3% of the library has one in this group of screens.
USP1 inh – Inhibitors of USP1/UAF1: Primary Screen. Ubiquitin carboxyl-terminal hydrolase 1 (Homo sapiens), O94782. recombinant USP1/UAF1, Ub-Rhodamine cleavage fluorescence. Potency, µM (highest dose often 57.1 µM), inactives show at the top dose activity change, negative = inhibition, hits mostly inhibitors. hit rate 0.23% among 390,000; further: on the % scale 0 is the no-effect control and ±100 the full control effect; nearly all actives have a fitted effect of over 60% in size
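USP1/UAF1 complex at 1 nM was preincubated with compound for 15 min at room temperature, then Ub-Rho substrate (150nM final) was added. Fluorescence (480/540 nm) was read kinetically, 6 reads every 60 seconds.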
KAT2A inh – qHTS Assay for Inhibitors of GCN5L2 | Histone acetyltransferase KAT2A (Homo sapiens), Q92830 | GCN5L2 HAT assay, ThioGlo1 CoA-SH fluorescence | Potency, µM (highest dose often 58.9 µM), for the others: at the highest dose activity change, negative = inhibition, actives largely listed as inhibitors | hit rate 0.21% among 390,000 | AID 504327, 2011; further: on the % scale 0 is the no-effect control and ±100 the full control effect
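ThioGlo1-coupled HAT assay: 20nM GCN5L2, 70uM acetyl-CoA, 75uM H3(1-25) peptide, pH 7.5. Fluorescence read at 340/540nm at start and after 20 min at room temperature.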
PTAP TSG101 blk – qHTS Assay for Iinhibitors of HIV-1 Budding by Blocking the Interaction of PTAP/TSG101. Tumor susceptibility gene 101 protein (Homo sapiens), Q99816. Fluorescence polarization, FITC-PTAP peptide / Tsg101 binding. Potency, µM (series often up to 115 µM), for the others: top-dose activity change, negative = inhibition, usual class: inhibitors. 340,000 tested, under 10 active; active means well fitted inhibition curve with a large enough effect in the main read-out, with a control signal flat, not every such curve was filed as active; inconclusive means small, poorly fitted or top-dose-only effect, or effect the other way, or a change in a side signal; inactive means no such curve, though single readings can be large or run the other way; further: % of control where 0% means no effect
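Fluorescence polarization binding of Tsg101 binding domain (10 uM final) to FITC-labeled PTAP peptide (50 nM final) in HEPES pH 7.5 buffer with NaCl, Tween 20, EDTA, TCEP. Compounds added before peptide; binding 20 min at RT.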
PLK1 PBD block – qHTS for Inhibitors of PLK1-PDB (polo-like kinase 1 - polo-box domain): Primary Screen; Serine/threonine-protein kinase PLK1 (Homo sapiens), P53350; Plk1 PBD binding of FITC phosphopeptide, fluorescence polarization; Potency, µM, without a hit: max response, negative = inhibition, hits mostly inhibitors; hit rate 2.8% among 360,000; further: series mostly up to about 57 µM; on the % scale 0 is the no-effect control and ±100 the full control effect; nearly all actives have a fitted effect of over 65% in size
Target sequence (P53350 whole entry, looked up, the tested form may be a part): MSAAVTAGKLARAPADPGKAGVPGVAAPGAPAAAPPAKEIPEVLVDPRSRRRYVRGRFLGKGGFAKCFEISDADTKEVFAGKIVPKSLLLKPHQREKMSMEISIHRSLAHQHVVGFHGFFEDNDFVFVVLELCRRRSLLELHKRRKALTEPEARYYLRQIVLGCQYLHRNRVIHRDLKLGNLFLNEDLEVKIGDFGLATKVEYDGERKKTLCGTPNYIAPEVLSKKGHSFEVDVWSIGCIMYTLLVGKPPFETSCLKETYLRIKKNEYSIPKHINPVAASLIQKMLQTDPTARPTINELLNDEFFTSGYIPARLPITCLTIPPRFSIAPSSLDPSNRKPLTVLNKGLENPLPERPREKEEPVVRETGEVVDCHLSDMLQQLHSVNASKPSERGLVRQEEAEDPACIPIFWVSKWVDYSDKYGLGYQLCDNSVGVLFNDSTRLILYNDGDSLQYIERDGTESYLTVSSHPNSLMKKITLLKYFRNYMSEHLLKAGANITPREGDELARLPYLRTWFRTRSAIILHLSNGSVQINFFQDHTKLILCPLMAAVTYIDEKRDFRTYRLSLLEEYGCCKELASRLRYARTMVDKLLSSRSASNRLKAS
VDR inh – Inhibitors of the vitamin D receptor (VDR): qHTS. Vitamin D3 receptor (Homo sapiens), P11473. hit rate 0.93% among 400,000. Potency, µM, without a hit: max response, negative = inhibition, usual class: inhibitors. VDR-SRC2-3 peptide fluorescence polarization, 2 h; further: on the % scale 0 is the no-effect control and ±100 the full control effect
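Fluorescence polarization assay of small-molecule disruption of VDR binding to coregulator peptide SRC2-3. Compounds and controls pin-transferred, then read after 2 h incubation at ambient room temperature.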
Numbers without * were called inactive; ? = inconclusive; nt = no result shown. Unless noted, the call rests on the fitted dose curve; in most records, active means well fitted curve in the direction sought with a large enough effect; inconclusive means small, poorly fitted or top-dose-only effect, or another doubt; inactive means no such curve, though single readings can be large; an effect the other way counts as inactive or inconclusive. Potency means the concentration at half of the fitted maximal effect.

SMILES | USP1 inh | KAT2A inh | PTAP TSG101 blk | PLK1 PBD block | VDR inh
Cc1ccc(N=Cc2cc(Cc3ccccc3Cl)cc([N+](=O)[O-])c2O)c(O)c1 | 17.8µM* | ? | 13.6% | ? | -14.1%
Cn1c(N2CCOCC2)nc2c1c(=O)n(Cc1ccc(Cl)c(Cl)c1)c(=O)n2C | -19.8% | -11.9% | -3.3% | -1.4% | -3.3%
Cc1ccccc1CN1C2=NCCN2c2ccccc21 | -11.5% | -0.4% | 0.6% | 26.7µM* | 5.4%
C#CC1CN(Cc2ccccc2)CC(C#C)N1C (stereo unspecified) | -8.2% | ? | -2.4% | 29.9µM* | -22.0%
CC1CCC(C(C)C)C(OC(=O)C[n+]2cccc(C(N)=O)c2)C1 (stereo unspecified) | -15.0% | ? | 0.3% | 2.38µM* | ?
COc1ccc(NC(=O)CSc2nc3nc(-c4cccs4)cc(C(F)(F)F)c3c(=O)[nH]2)c(OC)c1 | -6.5% | -9.7% | -3.4% | 26.7µM* | -7.5%
Cc1ccc(NC(=S)Nn2cnnc2)cc1 | -20.3% | 2.7% | -4.4% | 10.6µM* | -18.5%
O=C(c1ccc([N+](=O)[O-])cc1)N1CCSC1c1ccc(Cl)cc1 (stereo unspecified) | -19.8% | 0.6% | -3.9% | 0.6% | -13.9%
CN(C)S(=O)(=O)c1cccc(NC(=O)COC(=O)CCOc2ccccc2)c1 | -7.1% | -3.5% | 0.4% | -7.1% | 1.6%
O=C(COCc1cc(-c2ccc(F)cc2)on1)Nc1cccc(C(F)(F)F)c1 | -26.9% | -14.2% | nt | nt | 4.6%
CNC(=S)NNc1ccccc1[N+](=O)[O-] | -14.3% | -8.7% | 0.6% | -21.3% | 70.8µM*
CC(C)C1Cc2c(sc(NC(=S)NC(=O)c3ccccc3)c2C#N)CO1 (stereo unspecified) | -19.3% | 2.9% | -0.1% | 23.8µM* | -23.5%
CS(=O)(=O)N(CC(=O)NCCc1ccccc1)c1cc(C(F)(F)F)ccc1Cl | -13.5% | 3.9% | nt | nt | -13.6%
CCOC(=O)C(CS)NCCN[C@@H](CS)C(=O)OCC (stereo partly specified) | nt | 20µM* | nt | nt | 28.2µM*
Cc1cc(Cl)ccc1NC(=O)CN(C)C1=NS(=O)(=O)c2ccccc21 | -3.7% | 4.7% | 0.9% | -2.3% | -11.2%
COc1cc(/C=C2/C(=O)NN(c3ccc(F)cc3)C2=O)cc(Cl)c1O | ? | -5.1% | 10.6% | 29.9µM* | ?
C[C@@H]1CN([C@@H](C)CO)C(=O)CCCn2nncc2CO[C@H]1CN(C)C(=O)c1ccccc1 | -16.3% | nt | nt | -20.9% | nt
CC1=NN(c2ccc(C)cc2C)C(=O)C1C(c1ccccc1)C1C(=O)N(c2ccc(C)cc2C)N=C1C (stereo unspecified) | ? | 17.3% | -2.9% | 18.9µM* | ?
N=c1nc(-c2ccccc2)n(-c2ccccc2)s1 | nt | nt | nt | nt | 12.6µM*
Cc1ccc(Cl)cc1NC(=O)CCc1c(C)nc2c3cccnc3nn2c1C | -11.2% | -2.3% | nt | nt | -4.4%
O=C(COc1ccc(Cl)cc1Cl)NC(=S)N1CCCc2ccccc21 | -21.8% | -0.4% | -3.8% | 26.7µM* | 17.6%
CCc1ccc(NC(=O)CN(CC(=O)Nc2ccc(CC)cc2)CC(C)O)cc1 (stereo unspecified) | -20.1% | -7.8% | -6.5% | 26.7µM* | -26.0%
O=C(CSc1nncc2ccccc12)Nc1ccc(C(=O)O)cc1 | -7.8% | -21.1% | -1.2% | -28.5% | ?
O=C(N/C(=C\c1ccccc1)C(=O)N1CCCCCC1)c1ccccc1 | ? | 14.6% | -6.1% | 29.9µM* | -27.5%
COc1ccc(-c2cccc(NS(=O)(=O)c3cc(C)c(Cl)cc3C)c2)nn1 | -13.9% | -8.1% | nt | nt | 22.5%
SMILES | USP1 inh | KAT2A inh | PTAP TSG101 blk | PLK1 PBD block | VDR inh
COc1ccc(O)c(/C=N/NC(=S)Nc2cccc(S(=O)(=O)N(C)C)c2)c1 | -17.3% | -12.7% | -0.2% | 4.0% | -4.8%
Cn1ccnc1C(=O)c1cc(SCC(=O)NCc2ccccc2)nc2ccccc12 | -16.6% | -9.1% | 0.2% | 21.2µM* | -6.5%
CCCN(CCC)C(=O)c1cc([N+](=O)[O-])cc2c1-c1ccc([N+](=O)[O-])cc1C2=C(C#N)C#N | ? | ? | 0.8% | ? | 39.8µM*
CCOC(=O)c1c(NC(=S)NC)sc2c1CC(C)(C)SC2 | -17.0% | 16.4% | -5.6% | 23.8µM* | ?
C[N+]1(C)[C@@H]2CC(OC(=O)C(O)(c3cccs3)c3cccs3)C[C@H]1[C@@H]1O[C@@H]12 (stereo partly specified) | nt | 3.5% | nt | nt | 10.0%
COc1ccc(C2Nc3cccc4cccc(c34)N2)cc1Br | -23.5% | -9.7% | -0.8% | -26.0% | -24.0%
CC(=O)N1/C(=C/c2ccc(N(C)C)cc2)C(=O)c2ccccc21 | -10.9% | -13.2% | 1.6% | -9.1% | 31.6µM*
CC1(CC(=O)Nc2ccccc2)NC(=S)N(c2ccccc2)N1 (stereo unspecified) | -0.6% | -6.9% | 0.9% | 26.7µM* | -6.9%
COc1ccccc1-c1cncnc1Nc1ccc(F)cc1 | nt | -8.7% | nt | nt | -14.5%
CC(C)CNC(=O)C1C(=O)Nc2ccccc2C(=O)N1C1CCCCC1 (stereo unspecified) | nt | nt | nt | -9.6% | nt
CCNc1nc(NCC)n2c(SCC(=O)Nc3ccccc3F)nnc2n1 | -11.1% | ? | -4.1% | 11.9µM* | -6.6%
N=C1S/C(=C\c2cn[nH]c2-c2ccc(F)cc2)C(=O)N1c1ccccc1F | -5.8% | -1.3% | 5.0% | 26.7µM* | -20.1%
O=Cc1ccccc1OCCOc1ccc([N+](=O)[O-])cc1 | -22.4% | -5.5% | -3.8% | 26.7µM* | ?
COc1ccc(Cl)cc1NC(=S)Nc1ccccc1C | -9.8% | -2.6% | -0.6% | 10.6µM* | ?
Cc1ccc(NC(=O)c2csc(-c3ccccc3)c2C)cc1 | -16.2% | 0.1% | -6.7% | -5.9% | -19.1%
CCOC(=O)c1ccc(NC(=O)Cn2c(=O)cc(C(F)(F)F)c3c(C)nn(C)c32)cc1 | -26.4% | -3.9% | nt | nt | 4.9%
CCN(CC)CCN(C(=O)c1ccc(C(=O)OC)cc1)c1nc2ccc(Cl)cc2s1 | -16.7% | -9.0% | nt | nt | 2.2%
COC(=O)Cc1ccc(NC(=S)N2CCCC(CO)C2)cc1 (stereo unspecified) | -16.8% | -10.2% | -2.0% | ? | -5.4%
N/C(=N\OC(=O)CSc1ccccc1)c1ccc([N+](=O)[O-])cc1 | -7.3% | -6.6% | -9.4% | 26.7µM* | -1.0%
CCC(=O)Nc1ccc(Cl)c(NC(=S)NC(=O)c2ccco2)c1 | -22.3% | -1.2% | 1.4% | 26.7µM* | -4.0%
Cc1cc(OCC(=O)NCC2(N3CCN(C)CC3)CCCCC2)cc(C)c1Cl | 12.3% | -2.5% | nt | nt | -0.2%
Cc1ccc2c(c1)c(C)cc[n+]2Cc1ccccc1 | -18.0% | -0.1% | -0.9% | -2.3% | 8.1%
CC(=O)Nc1ccc2c(=O)n(-c3ccccc3)sc2c1 | -25.6% | nt | nt | 2.38µM* | nt
